High-throughput results (PubChem BioAssay)
D1 antagonist: antagonists of human D1 dopamine receptor. P21728. HEK293 TREx D1 cells, calcium flux, dopamine EC80; hits give low values. activity change, negative = inhibition, % at 10 µM. 360,000 tested, 3.2% active; in the data active means activity change below about -30%; further: on the % scale 0 is the no-effect control and ±100 the full control effect
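Cells carrying a force-coupled, tetracycline-inducible human D1 receptor report calcium flux. Each well gets a 10 s baseline, compound with 180 s monitoring, then an EC80 dopamine stimulus with a second 180 s kinetic read.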
DRD3 antagonist: antagonists of human D3 dopamine receptor | 360,000 tested, 2.5% active | D3R cells, DiscoveRx beta-arrestin luminescence, antagonist mode; hits give low values | max response, negative = inhibition, %; in the data active means max response below about -50%; inconclusive means no clear call, values can overlap the other calls; further: on the % scale 0 is the no-effect control and ±100 the full control effect
Target sequence (P35462 whole entry, looked up): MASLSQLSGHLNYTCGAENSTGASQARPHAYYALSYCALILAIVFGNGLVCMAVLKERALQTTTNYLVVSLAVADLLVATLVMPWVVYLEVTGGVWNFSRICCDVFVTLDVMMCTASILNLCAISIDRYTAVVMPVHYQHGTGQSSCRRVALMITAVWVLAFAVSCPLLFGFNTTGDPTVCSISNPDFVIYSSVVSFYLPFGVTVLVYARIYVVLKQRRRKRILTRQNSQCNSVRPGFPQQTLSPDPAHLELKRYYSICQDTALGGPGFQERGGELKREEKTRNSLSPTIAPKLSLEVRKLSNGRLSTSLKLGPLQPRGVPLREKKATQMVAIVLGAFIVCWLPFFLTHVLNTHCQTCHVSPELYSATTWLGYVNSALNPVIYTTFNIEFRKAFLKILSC
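Cells plated overnight at 1500 cells/well, then exposed to library compounds with dopamine controls for 90 minutes at 37 degrees C. DiscoveRx reagent added for 30–60 minutes at room temperature; luminescence read, quantitative HTS format.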
D1 agonist: agonists of human D1 dopamine receptor; AID 504660; activation, % at 2 µM; 360,000 tested, 1% active; HEK293 T-REx D1 cells, calcium flux, agonist mode; in the data active means activation above about 30%; further: 0% is about no effect
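Inducible HEK293 T-REx D1 cells, force-coupled to calcium signalling, were plated at 4000 cells/well with tetracycline and held overnight at 30 C. After no-wash calcium dye loading, compound-evoked calcium rise over 180 s flagged agonists.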
D3 ag: D3 dopamine receptor (human) agonism. 410,000 tested, 0.58% active. D3R DiscoveRx beta-arrestin cells, luminescence, 90 min. AID 652048. max activation, %; in the data active means max activation above about 30%; further: 0% is about no effect
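Agonist mode: compounds and dopamine controls were applied to plated cells for 90 min at 37 degrees C after an overnight attachment at 1500 cells/well. Luminescent read-out followed 30 - 60 minutes at room temperature with DiscoveRx detection reagent.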
D1 PAM: enhances dopamine response at the human D1 receptor. P21728. HEK293 TREx D1 cells, calcium flux, dopamine EC20 potentiation. potentiation, % at 10 µM. 360,000 tested, 0.036% active. AID 504651; in the data active means potentiation above about 30%; further: 0% is about no effect
Starred values were filed as active, the others as inactive; ! = a repeat was not active. A selection: hits, their analogues and other compounds. The true share with any hit is near 6.1%.

Results for Cc1ccsc1C(=O)OCC(=O)Nc1cccc(S(=O)(=O)NC2=NCCCCC2)c1 ?
D1 antagonist: -42*; DRD3 antagonist: 19; D1 agonist: 5; D3 ag: 3; D1 PAM: 1

How did CSc1ccccc1OC1CCN(Cc2ccccc2)CC1 do in these assays?
D1 antagonist: -88*; DRD3 antagonist: -92*; D1 agonist: 15; D3 ag: -33; D1 PAM: -8

Results for COc1ccc(CC(C)N2CCN(c3ccccc3)CC2)cc1OC (centres undefined) ?
D1 antagonist: -4; DRD3 antagonist: -147*; D1 agonist: 0; D3 ag: -18; D1 PAM: -3

Results for c1ccc(-c2ccccc2OCCOCCN2CCc3ccccc3C2)cc1 ?
D1 antagonist: 0; DRD3 antagonist: -93*; D1 agonist: 2; D3 ag: -25; D1 PAM: -21

Results for CCOC(=O)c1cc2c(C)n(-c3ccc(N(C)C)cc3)c(C)c2cc(C(=O)OCC)c1=O ?
D1 antagonist: 9; DRD3 antagonist: 28; D1 agonist: 3; D3 ag: 57*; D1 PAM: 18

How did COc1ccc(C(=O)NCCn2cc(SCC(=O)NCC3CCCO3)c3ccccc32)cc1 (centres undefined) do in these assays?
D1 antagonist: -16; DRD3 antagonist: 24; D1 agonist: 1; D3 ag: 0; D1 PAM: -3

What do the screens show for `CC1CC(C)CN(C(=O)c2cc3cc(Br)cc(Br)c3o2)C1` (centres undefined)?
D1 antagonist: 12; DRD3 antagonist: -4; D1 agonist: 6; D3 ag: 2; D1 PAM: 2

How did CCOC(=O)c1c(-c2ccc(C)cc2)csc1NC(=O)c1cccc(N2C(=O)CCC2=O)c1 do in these assays?
D1 antagonist: 14; DRD3 antagonist: 7; D1 agonist: 1; D3 ag: 5; D1 PAM: -2

What do the screens show for `CCCc1nnc(NC(=O)Cc2coc3ccc(C(C)C)cc23)s1`?
D1 antagonist: -1; D1 agonist: -1; D3 ag: -16; D1 PAM: 7

Results for COC(=O)C1C(O)=C(C(C)=Nc2cccc3ccccc23)C(=O)CC1(C)C (centres undefined) ?
D1 antagonist: -4; DRD3 antagonist: -18; D1 agonist: 0; D3 ag: 1; D1 PAM: -7

Results for CCCCCCN1C=CC(=C/C=C(\C#N)C(=O)OCC)C=C1 ?
D1 antagonist: -7; DRD3 antagonist: 8; D1 agonist: 178*; D3 ag: 0; D1 PAM: -5

What do the screens show for `O=[N+]([O-])c1cccc(/C=N/Nc2nc(NCc3ccccc3)nc(N3CCOCC3)n2)c1O`?
D1 antagonist: -11; DRD3 antagonist: -138*; D1 agonist: 1; D3 ag: -37; D1 PAM: -6

Results for O=C(CCOc1ccccc1)Nc1ccc(S(=O)(=O)Nc2ncccn2)cc1 ?
D1 antagonist: 7; DRD3 antagonist: 4; D1 agonist: 2; D3 ag: -2; D1 PAM: 0

How did CCc1ccc(NC(=O)CSc2ccc3nnc(CCNS(=O)(=O)c4ccc(OC)cc4)n3n2)cc1 do in these assays?
D1 antagonist: -3; D1 agonist: 0; D3 ag: 3; D1 PAM: 2

How did Cc1cccnc1C(NC(=O)C1CCN(Cc2ccc(Oc3ccccc3)cc2)CC1)c1ccccc1 (centres undefined) do in these assays?
DRD3 antagonist: -81*; D3 ag: -22

How did CCCOc1ccc(-c2nc(N3CCN(C)CC3)c3ccccc3n2)cc1 do in these assays?
D1 antagonist: -4; DRD3 antagonist: -59*; D1 agonist: 5; D3 ag: -10; D1 PAM: -12

How did O=C(COC(=O)c1ccco1)Nc1ccc(N2CCOCC2)cc1 do in these assays?
D1 antagonist: 7; DRD3 antagonist: -2; D1 agonist: 4; D3 ag: 1; D1 PAM: 2

What do the screens show for `COc1cc(C(=O)NCC(c2cccs2)N2CCc3ccccc32)cc(OC)c1OC` (centres undefined)?
D1 antagonist: 5; DRD3 antagonist: 2; D1 agonist: 1; D3 ag: 6; D1 PAM: -8

Results for COc1ccc(N=Cc2c(O)n(-c3cccc(C)n3)c(=O)c3ccccc23)cc1 ?
D1 antagonist: 6; DRD3 antagonist: 3; D1 agonist: -1; D3 ag: 2; D1 PAM: -9

What do the screens show for `O=C(OCC(=O)C12CC3CC(CC(C3)C1)C2)c1ccc(O)cc1O`?
D1 antagonist: -1; DRD3 antagonist: -11; D1 agonist: 93*; D3 ag: -14; D1 PAM: 43*

What do the screens show for `N#CCCn1nc(-c2ccc([N+](=O)[O-])cc2)cc1Nc1ccccc1NC(=O)C(F)(F)F`?
D1 antagonist: -27; DRD3 antagonist: -5; D1 agonist: 31*; D3 ag: -9; D1 PAM: -8

How did COC(=O)c1c(NC(=O)COc2ccccc2Cl)sc2c1CCC(C(C)(C)C)C2 (centres undefined) do in these assays?
D1 antagonist: -25; D1 agonist: -1; D3 ag: -14; D1 PAM: 0

How did COc1ccc(CCC(=O)Nc2ccc(C)c(S(=O)(=O)N(C)C)c2)cc1OC do in these assays?
D1 antagonist: -23; DRD3 antagonist: 23; D1 agonist: 16; D3 ag: 5; D1 PAM: -4

How did O=C(NCCN1CCOCC1)N1c2ccccc2Sc2ccccc21 do in these assays?
D1 antagonist: -1; DRD3 antagonist: -53*; D1 agonist: 1; D3 ag: -17; D1 PAM: -5

How did O=C(CSCc1c(Cl)cccc1Cl)NCc1ccco1 do in these assays?
D1 antagonist: -31*; DRD3 antagonist: -18; D1 agonist: 0; D3 ag: -15; D1 PAM: -6

How did CC(=O)c1cccc(NC(=S)N2CCC(Cc3ccccc3)CC2)c1 do in these assays?
DRD3 antagonist: -7; D1 agonist: 1; D3 ag: -9; D1 PAM: -6

What do the screens show for `CCc1ccc(NC(=S)NCc2ccccc2)cc1`?
D1 antagonist: -38*; DRD3 antagonist: 12; D1 agonist: 6; D3 ag: 5; D1 PAM: -7

Results for CCCCCCn1c(CN2CCN(Cc3ccccc3)CC2)nc2c1c(=O)n(C)c(=O)n2C ?
D1 antagonist: 16; DRD3 antagonist: -52*; D1 agonist: -1; D3 ag: -1; D1 PAM: 0

Results for CCc1cccc(C)c1NC(=O)c1ccccc1 ?
D1 antagonist: -20; DRD3 antagonist: -16; D1 agonist: 0; D3 ag: -4; D1 PAM: -18

What do the screens show for `COc1ccc(CNC(=O)Cc2coc3ccc(C)cc23)cc1`?
D1 antagonist: -35*; D1 agonist: 6; D3 ag: -8; D1 PAM: -3

Results for N/C(=N\OC(=O)c1ccc(Cl)c(Cl)c1)c1ccccn1 ?
D1 antagonist: -18; DRD3 antagonist: -6; D1 agonist: 1; D3 ag: 0; D1 PAM: -1

Results for C(#CCN1CCC(Cc2ccccc2)CC1)COCCOCc1ccccc1 ?
D1 antagonist: -35*; DRD3 antagonist: -2; D1 agonist: 4; D3 ag: -4; D1 PAM: -5
